Laboratory results: PubChem BioAssay AID1159580 (chemical genetic matrix, 2015)
Several values for one entry are separate records, joined by “and”; a condition that tells them apart may be missing. Equal entries are not always repeated. Among all 5,500 compounds or so, about 2,000 (36%) were called active. Another 18% or so got no clear call; they are omitted. Cut-off read from the data, not from the text of the source: active = normalized growth mostly below about 0.91 (no sharp cut-off); inconclusive = no clear call, values can overlap the other calls; inactive = mostly above about 0.92. The list shows a part of the results.

Experiment: chemical genetic growth profiling, strain panel (AID 1159580);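 note: tested at 20 µM; growth read once vehicle control cultures reached saturation at 30 °C; 1 = growth at the plate median or of vehicle wells; lower values mean less growth of the strain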
Settings: S. cerevisiae deletion strains, growth OD

Measured: normalized growth

CN1CCOC(c2ccccc2)c2ccccc2C1 (configuration not stated)
inactive: locus YAL013W, strain DEP1, active compounds read low 1.01 | locus YAL021C, strain ccr4, active compounds read low 0.949 | locus YAL026C, strain drs2, active compounds read low 0.969 | locus YAL030W, strain snc1, active compounds read low 0.976 | locus YBL061C, strain skt5, active compounds read low 0.979 | locus YBR009C, strain hhf1, active compounds read low 0.984 | locus YBR021W, strain FUR4, active compounds read low 1.07 | locus YBR023C, strain chs3, active compounds read low 0.974 | locus YBR171W, strain sec66, active compounds read low 0.976 | locus YBR229C, strain ROT2, active compounds read low 1 | locus YBR231C, strain swc5, active compounds read low 0.977 | locus YBR279W, strain paf1, active compounds read low 0.975 | locus YCL011C, strain gbp2, active compounds read low 0.966 | locus YCL016C, strain dcc1, active compounds read low 1 | locus YCL029C, strain bik1, active compounds read low 1.04 | locus YCL061C, strain MRC1, active compounds read low 0.979 | locus YCL069W, strain vba3, active compounds read low 0.984 | locus YCR088W, strain abp1, active compounds read low 0.973 | locus YDL005C, strain med2, active compounds read low 0.979 | locus YDL035C, strain GPR1, active compounds read low 1 | locus YDL040C, strain nat1, active compounds read low 0.967 | locus YDL074C, strain BRE1, active compounds read low 1.05 | locus YDL101C, strain DUN1, active compounds read low 1.02 | locus YDL134C, strain PPH21, active compounds read low 1 | locus YDL185W, strain tfp1, active compounds read low 1.02 | locus YDL192W, strain arf1, active compounds read low 1.02 | locus YDR001C, strain nth1, active compounds read low 0.974 | locus YDR069C, strain doa4, active compounds read low 0.91 | locus YDR101C, strain arx1, active compounds read low 1.01 | locus YDR137W, strain rgp1, active compounds read low 0.988 | locus YDR150W, strain NUM1, active compounds read low 0.992 | locus YDR159W, strain sac3, active compounds read low 0.916 | locus YDR162C, strain NBP2, active compounds read low 1.01 | locus YDR195W, strain ref2 0.941 | locus YDR297W, strain sur2, active compounds read low 0.985 | locus YDR318W, strain mcm21, active compounds read low 1.03 | locus YDR334W, strain swr1, active compounds read low 0.917 | locus YDR335W, strain msn5, active compounds read low 0.995 | locus YDR388W, active compounds read low 1.02 | locus YDR392W, strain spt3, active compounds read low 0.987 | locus YDR502C, strain sam2, active compounds read low 1.01 | locus YEL003W, strain gim4, active compounds read low 0.989 | locus YEL037C, strain rad23, active compounds read low 0.985 | locus YEL061C, strain CIN8 (second series), active compounds read low 0.971 | locus YEL061C, strain CIN8, active compounds read low 1 | locus YER015W, strain faa2, active compounds read low 0.992 | locus YER016W, strain bim1, active compounds read low 0.975 | locus YER110C, active compounds read low 1.02 | locus YER111C, strain swi4, active compounds read low 0.971 | locus YER155C, strain BEM2 (second series), active compounds read low 1.01 | locus YER155C, strain BEM2, active compounds read low 1.01 | locus YER167W, strain BCK2, active compounds read low 1.01 | locus YFR010W, strain ubp6, active compounds read low 0.966 | locus YGL078C, strain dbp3, active compounds read low 1.02 | locus YGL086W, strain mad1, active compounds read low 0.998 | locus YGL167C, strain pmr1, active compounds read low 0.981 | locus YGL173C, strain kem1, active compounds read low 0.958 | locus YGL227W, strain vid30, active compounds read low 0.951 | locus YGL240W, strain doc1, active compounds read low 0.977 | locus YGL248W, strain PDE1, active compounds read low 1.01 | locus YGL253W, strain hxk2, active compounds read low 0.963 | locus YGR078C, strain PAC10, active compounds read low 1.02 | locus YGR135W, strain pre9, active compounds read low 1.02 | locus YGR229C, strain SMI1, active compounds read low 0.987 | locus YGR252W, strain gcn5, active compounds read low 0.997 | locus YHR013C, strain ard1, active compounds read low 0.992 | locus YHR027C, strain rpn1, active compounds read low 0.98 | locus YHR030C, strain SLT2, active compounds read low 1 and 0.998 | locus YHR079C, strain IRE1 (second series), active compounds read low 1.02 | locus YHR079C, strain IRE1, active compounds read low 0.985 | locus YHR094C, strain hxt1, active compounds read low 1.01 | locus YHR129C, strain ARP1, active compounds read low 1.01 | locus YHR142W, strain chs7, active compounds read low 0.963 | locus YHR200W, strain rpn10, active compounds read low 1.02 | locus YIL066C, strain RNR3, active compounds read low 1.01 | locus YIL073C, strain SPO22, active compounds read low 1.06 | locus YIL125W, strain kgd1, active compounds read low 1.01 | locus YIR030C, strain dcg1, active compounds read low 1.02 | locus YJL092W, strain hpr5, active compounds read low 0.986 | locus YJL095W, strain BCK1 (second series), active compounds read low 0.975 | locus YJL095W, strain BCK1, active compounds read low 1.02 and 0.995 | locus YJL115W, strain asf1, active compounds read low 0.949 | locus YJL129C, strain trk1, active compounds read low 0.968 | locus YJL134W, strain LCB3, active compounds read low 1 | locus YJL154C, strain vps35, active compounds read low 0.95 | locus YJL164C, strain tpk1, active compounds read low 0.984 | locus YJL166W, strain qcr8, active compounds read low 0.968 | locus YJL168C, strain set2, active compounds read low 1.02 | locus YJL187C, strain SWE1 (second series), active compounds read low 1.02 | locus YJL187C, strain SWE1, active compounds read low 0.985 | locus YJR043C, strain POL32, active compounds read low 1.03 | locus YJR066W, strain TOR1, active compounds read low 0.945
